Source: PubChem BioAssay
GRP78 ERSR act = inducers of ER stress response in human glioma cells; U87-MG GRP78 promoter luciferase reporter, 16 h; Potency, µM, for the others: at the highest dose activation, hits mostly activators; 0.02% of 420,000 active; AID 602332; active = well fitted activation curve with a large enough effect; inconclusive = small, poorly fitted or top-dose-only effect; inactive = no such curve, though single readings can be large or run the other way; note: potency is the fitted concentration of half-maximal effect; series mostly up to about 76 µM; % of control where 0% means no effect; nearly all actives have a fitted effect of over 35% in size
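Stably transfected U87-MG glioma cells carrying a GRP78-based luciferase sensor; 16 h compound incubation. Luminescence end-point read 10 min after Bright-Glo addition at room temperature.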
D1 antagonist = human D1 dopamine receptor antagonism. P21728. HEK293 TREx D1 cells, calcium flux, dopamine EC80; stronger effect = lower value. activity change, negative = inhibition, % at 10 µM. 3.2% of 360,000 active. AID 504652; in the data active = activity change below about -30%; note: % is set by controls: 0 for no effect and ±100 for the full control effect
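Antagonism measured as reduced calcium response to an EC80 dopamine addition following 180 s compound pre-read; cells were inducible HEK293 Trex D1 plated overnight at 30 C, read kinetically at 1 cycle/sec.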
TRHR enhancer = allosterically enhances the human TRH receptor; P34981; TRHR cells, fluo-8 calcium fluorescence, EC20 TRH enhancement; enhancement, % at 2 µM; 0.66% of 360,000 active; in the data active = enhancement above about 30%; note: 0% is about no effect
Target sequence (P34981 whole entry, looked up): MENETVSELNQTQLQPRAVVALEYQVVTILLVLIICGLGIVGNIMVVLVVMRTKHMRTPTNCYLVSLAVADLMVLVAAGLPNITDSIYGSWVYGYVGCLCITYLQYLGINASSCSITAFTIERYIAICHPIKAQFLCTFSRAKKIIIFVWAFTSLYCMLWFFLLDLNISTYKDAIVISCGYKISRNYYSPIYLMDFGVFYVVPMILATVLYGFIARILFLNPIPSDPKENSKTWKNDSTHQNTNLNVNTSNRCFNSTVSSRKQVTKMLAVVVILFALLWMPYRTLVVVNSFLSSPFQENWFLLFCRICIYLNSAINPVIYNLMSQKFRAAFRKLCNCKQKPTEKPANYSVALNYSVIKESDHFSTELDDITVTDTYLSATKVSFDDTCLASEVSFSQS
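Enhancer read-out: after compound pinning and an initial kinetic agonist-mode read, an EC20 of TRH (10 nM final) was injected and fluo-8 calcium signal (Ex 480/Em 530) followed at 1 s/cycle for 100 cycles in TRHR-expressing cells.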
TRHR ag = activates the human TRH receptor; AID 493084; activation, % at 2 µM; TRHR cells, calcium flux fluo-8, FDSS agonist mode; P34981; 0.18% of 360,000 active; note: 0% is about no effect
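Read-out: compound-evoked intracellular calcium rise in TRHR cells, fluo-8 dye, kinetic FDSS fluorescence at 1 s/cycle following a 10-cycle baseline. Cells cultured overnight before dye loading (30 min–1.5 h, RT).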
D1 agonist = activates the human D1 dopamine receptor | 1% of 360,000 active | activation, % at 2 µM | AID 504660 | HEK293 T-REx D1 cells, calcium flux, agonist mode; note: 0% is about no effect
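Tetracycline-induced HEK293 TREx D1 cells, force-coupled to calcium signalling, were dye-loaded with a no-wash calcium kit. Compound was pin-added after a 10 s baseline. Fluorescence was read kinetically at 1 cycle/s for 180 s, with calcium rises flagged as agonism.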
D1 potentiator = human D1 dopamine receptor positive modulation | P21728 | HEK293 TREx D1 cells, calcium flux, dopamine EC20 potentiation | potentiation, % at 10 µM | 0.036% of 360,000 active; in the data active = potentiation above about 30%; note: 0% is about no effect
An asterisk follows results filed as active; ? = inconclusive; . = no result shown; ! = repeats disagree. In the library only some 4% were active in any assay of this set; here they are far more common. Cut-off read from the data, not from the text of the source, unless noted: active = activation above about 30%; inactive = the rest.

SMILES	GRP78 ERSR act	D1 antagonist	TRHR enhancer	TRHR ag	D1 agonist	D1 potentiator
CS(=O)(=O)N1CCc2cc(S(=O)(=O)NCc3ccccc3Cl)ccc21	-4%	-101*	4	1	1	-6
CC(C(=O)Nc1ccccc1F)N1CCN(C)CC1 (stereo unspecified)	.	-16	30*	-1	1	-3
O=C(/C=C/c1cccc([N+](=O)[O-])c1)Nc1ccc(Cl)cn1	-1%	0	10	0	0	-4
C=CC[C@@H]1C=C[C@@H](O/N=C(/C)CCC(=O)OC[C@@H]2O[C@H](c3ccccc3)C=C[C@@H]2Oc2ccc(OC)cc2)[C@@H](CO)O1	-4%	.	.	.	.	.
O=C(Nc1nccc(-c2cccs2)n1)c1ccccc1Cl	-1%	-38*	14	-1	-2	-4
COc1ccccc1CNC(=O)CCCn1nc(C)c2c(C)n(-c3ccccc3)nc2c1=O	-5%	-21	0	0	0	-5
CC(C)C[C@H](NC(=O)[C@H](Cc1ccccc1)NC(=O)[C@@H]1CCCN1C(=O)[C@H](CC(=O)O)NC(=O)[C@@H]1CCC(=O)N1)C(=O)N[C@@H](CCCN=C(N)N)C(=O)N[C@@H](Cc1ccccc1)C(N)=O	-4%	.	.	.	.	.
O=C1c2cccc3cc(Br)cc(c23)C(=O)N1Nc1ccc(Br)cc1	-6%	-6	7	-1	4	4
CC(=O)N1CCC2(CC1)CCN(C(=O)Nc1cccc(F)c1)CC2	1%	.	.	.	.	.
COCC1CCCCN1C(=O)c1ccc(OC2CCN(CCc3ccccc3)CC2)cc1 (stereo unspecified)	0%	-4	0	1	10	-1
COc1ccc(OC)c(C(Cc2ccnc3ccccc23)Cc2ccnc3ccccc23)c1	-4%	.	.	.	.	.
CCOc1ccc(NC(=O)CSc2nc3ccccc3nc2N2CCOCC2)cc1	0%	10	34*!	0	3	3
CC(C)(C)OC(=O)NNC(=O)c1cccs1	7%	21	-2	0	-2	-3
CCCCNC(=S)Nc1cc(S(=O)(=O)N2CCCCC2)ccc1C	-2%	-37*	-12	1	23	-15
Cc1cc2oc(=O)cc(CN3CCN(S(=O)(=O)c4cccs4)CC3)c2cc1C	-5%	-44*	-5	0	2	-6
O=c1ccc2cc(S(=O)(=O)N3CCCC3)ccc2[nH]1	-4%	-2	6	0	0	-2
CCN1CCN(Cc2c(O)ccc3c(=O)c(-c4ccccc4OC)coc23)CC1	-6%	8	1	0	3	-4
Cc1ccc(N/C=C(\[N+](=O)[O-])S(=O)(=O)c2ccccc2)cc1	3%	-1	31*	0	3	-2
Nc1c(C(=O)Nc2ccc(Cl)c(C(=O)O)c2)sc2nc3c(cc12)CCCC3	-4%	-62*	-4	0	13	-8
COc1cccc(-c2cc(CNC(=O)[C@H]3O[C@@H](n4ccc(N)nc4=O)[C@H](O)[C@@H]3O)no2)c1	-4%	.	.	.	.	.
Cc1cccc(-c2nn3c(=O)cc(CN4CCN(S(=O)(=O)c5ccc(Cl)cc5)CC4)nc3s2)c1	-2%	-10	-9	0	1	2
O=C(NCCCN1CCN(c2ccc(F)cc2)CC1)Nc1ccc(Cl)cc1	1%	-77*	-5	2	69*	-2
CCCn1cc(S(=O)(=O)c2cccc(Cl)c2)c(=O)c2cc(F)c(N3CCOCC3)cc21	-4%	-3	7	0	0	-2
CC(C)CN(C(=O)CN1CCN(S(=O)(=O)c2ccc3ccccc3c2)CC1)c1c(N)n(CC(C)C)c(=O)[nH]c1=O	-5%	-88*	-1	0	0	-5
CCOc1ccc(CCNC(=O)Cn2nc(CC)n3c(cc4ccccc43)c2=O)cc1	-3%	-43*	3	0	1	-4
O=C(NCc1cccnc1)C(=O)NCC(c1cccnc1)N1CCN(c2ccc(F)cc2)CC1 (stereo unspecified)	-3%	1	9	0	5	-6
NC(=O)c1nsc(C(=O)N(c2ccc3c(c2)OCO3)C(C(=O)NCC2CCCO2)c2ccc(F)cc2)c1N (stereo unspecified)	11%	-77*	8	0	-1	-9
CCn1ncc(Cl)c1C(=O)NC(=S)Nc1ccccc1Br	0%	-10	2	12	6	-3
